Results reported in PubChem BioAssay AID652048 (National Center for Advancing Translational Sciences (NCATS), 2013).
Among all 410,000 compounds or so, about 2,400 (0.59%) were called active. Rule as the data show it: active = max activation above about 30%; inactive = the rest. Shown is part of a subset that was picked to be rich in actives.

Target: D(3) dopamine receptor (Homo sapiens) (UniProt P35462)
Test: qHTS of D3 Dopamine Receptor Agonist: qHTS; also: 0% is about no effect
Conditions: D3R DiscoveRx beta-arrestin cells, luminescence, 90 min; active compounds read high
Outline: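 Agonist-mode cell screen: cells plated at 1500/well and incubated overnight at 37 °C, then exposed to library compounds for 90 min at 37 °C. Detection reagent was added for 30–60 min at room temperature, and luminescence was read.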

D(3) dopamine receptor (Homo sapiens), sequence (P35462 whole entry, looked up): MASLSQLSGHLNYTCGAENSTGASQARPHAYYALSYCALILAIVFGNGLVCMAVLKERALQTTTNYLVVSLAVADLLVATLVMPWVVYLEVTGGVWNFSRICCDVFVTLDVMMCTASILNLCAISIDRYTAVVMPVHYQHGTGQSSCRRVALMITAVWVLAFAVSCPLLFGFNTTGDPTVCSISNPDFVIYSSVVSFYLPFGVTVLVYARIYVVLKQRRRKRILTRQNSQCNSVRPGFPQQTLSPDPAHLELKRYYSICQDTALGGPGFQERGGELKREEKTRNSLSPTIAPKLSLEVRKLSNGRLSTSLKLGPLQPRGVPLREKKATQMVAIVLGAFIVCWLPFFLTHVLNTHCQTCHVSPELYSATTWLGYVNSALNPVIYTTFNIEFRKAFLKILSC

Row | SMILES | max activation
1 | CCCCC(NS(=O)(=O)c1ccc(C)cc1)C(=O)Oc1ccc2c3c(c(=O)oc2c1)CCC3 (stereo unspecified) | 51.9% (active)
2 | C#C[C@]1(O)CC[C@H]2[C@@H]3CCC4=C/C(=N/O)CC[C@@H]4[C@H]3CC[C@@]21CC | 4.22% (inactive)
3 | COC(=O)c1ccc(NC(=O)c2cc(S(=O)(=O)N3CCC(C)CC3)cn2C)cc1 | -4.24% (inactive)
4 | Cc1ccccc1OCC(O)CN1CCN(c2ccccn2)CC1 (stereo unspecified) | 41.3% (active)
5 | O=S(=O)(c1ccc2nc(NCc3ccccc3Cl)ccc2c1)N1CCCCC1 | -23.2% (inactive)
6 | COc1ccccc1-n1c(=S)[nH]c2c(sc(=S)n2-c2ccc(C)cc2C)c1=O | 37.7% (active)
7 | CS(=O)(=O)NC(=O)CCC/C=C\C[C@H]1C(=O)C[C@@H](O)[C@@H]1/C=C/[C@H](O)COc1ccccc1 | -14.2% (inactive)
8 | CC1=C(/C=C/C(C)=C/C=C/C(C)=C/C=C/C=C(C)/C=C/C=C(C)/C=C/C2=C(C)CCCC2(C)C)C(C)(C)CCC1 | -12.4% (inactive)
9 | COc1ccc(CCn2ccc(O)c(Cc3ccc(Cl)cc3Cl)c2=O)cc1OC | -10.8% (inactive)
10 | COc1ccc(NC(C)=O)cc1NC(=O)CN1CCN(C2c3ccccc3-c3ccccc32)CC1 | 46.6% (active)
11 | COc1cc(-c2c(-c3ccc4c(c3)OCO4)noc2C)ccc1F | -40.8% (inactive)
12 | COC(=O)C1(S(=O)(=O)C2(C(=O)OC)CCCC2)CCCC1 | 31% (active)
13 | CCN1CCN(CCCNC(=O)c2ccc3c(c2)sc2nc(-c4ccc(OC)cc4)cn23)CC1 | -6.77% (inactive)
14 | CN(C)c1ccnc(Oc2ccc(F)cc2)c1C#N | 2.14% (inactive)
15 | CCn1cc(C(=O)N(C)Cc2ccccc2)c(=O)c2cc(S(=O)(=O)N3CCCCCC3)ccc21 | 3.05% (inactive)
16 | Fc1ccc2[nH]c3c(N4CCN(Cc5ccc6c(c5)OCO6)CC4)ncnc3c2c1 | 9.79% (inactive)
17 | Cc1cccc(OCC(O)CN2CCN(CCN3C(=O)c4cccc5cccc(c45)C3=O)CC2)c1C (stereo unspecified) | -7.59% (inactive)
18 | CC(C)C1C2=C(CC(C)(C)CC2=O)ON1c1ccccc1 (stereo unspecified) | -2.83% (inactive)

Row | SMILES | max activation
19 | CCOC(=O)c1c(NC(=O)c2cc(-c3ccc(Cl)cc3)on2)sc2c1CCCC2 | -8.12% (inactive)
20 | CCc1ccc(S(=O)(=O)n2ccnc2)cc1 | 8.12% (inactive)
21 | CCCC(=O)Nc1ccc(NC(=O)c2sc3ccccc3c2Cl)cc1 | -7.19% (inactive)
22 | Cc1cc2c(cc3c(SCc4nc(-c5ccccc5)oc4C)nnc(C)n32)o1 | -6.34% (inactive)
23 | CCCCC(CC)CNC(=O)C1CCN(S(=O)(=O)c2cccc3nsnc23)CC1 (stereo unspecified) | -12.4% (inactive)
24 | CCCCn1c(SCC(=O)NCC2CCCO2)nc2ccc(N3CCOCC3)cc2c1=O (stereo unspecified) | 33% (active)
25 | CCN1CCN(C(=O)Cn2nc(C)n3c(cc4c(OC)cccc43)c2=O)CC1 | 75.8% (active)
26 | Cc1ccc(-c2nnc(CN3CCN(C)CC3)o2)cc1 | -9.28% (inactive)
27 | CN(Cc1cccc2ncccc12)C(=O)CC1C(=O)NCCN1Cc1ccc(F)cc1 (stereo unspecified) | 32.9% (active)
28 | O=S(=O)(c1ccc(OCC(O)CN2CCN(c3ccccc3Cl)CC2)cc1)N1CCOCC1 (stereo unspecified) | 7.66% (inactive)
29 | CCc1ccccc1N1C(=O)CN(S(=O)(=O)CC)CC1(C)C(=O)NC1CCCCC1 (stereo unspecified) | -18.4% (inactive)
30 | COc1ccc(C(=O)COC(=O)c2c(C)noc2C)cc1Cl | -4.54% (inactive)
31 | CCc1cc2c(N3CCN(c4nnc(CC)s4)CC3)ncnc2s1 | 13.8% (inactive)
32 | NC(=O)C(=O)N/N=C/c1ccc([N+](=O)[O-])o1 | -13.9% (inactive)
33 | CCCc1c2oc(C(=O)O)cc(=O)c2cc2c(=O)cc(C(=O)O)n(CC)c12 | -9.91% (inactive)
34 | CCOc1ccc(-c2cc3c(=O)n(CC(=O)NCc4ccc(OC)cc4)ccn3n2)cc1 | -2.91% (inactive)
35 | CCc1cccc(-n2nnc(-c3nsc(NC(=O)c4ccc(C)cc4)n3)c2C)c1 | -11.9% (inactive)
36 | COc1cc(CNCc2ccc3c(c2)OCO3)c([N+](=O)[O-])cc1OC | -8.17% (inactive)
